High-throughput results: PubChem BioAssay, The Scripps Research Institute Molecular Screening Center
Most compounds without a hit are left out; they make up all but 2% or so of the library.
UHRF1 binding – blocks human UHRF1 binding to methylated DNA; UHRF1 binding to methylated oligo, TR-FRET; AID 687016; Q96T88; inhibition, % at 4.4 µM; 370,000 tested, 0.75% active; in the data active means inhibition above about 21%;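 further: UHRF1 SRA domain binding a hemimethylated CpG hairpin DNA probe; 0% = median of test compound wells and 100% = reference inhibitor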
Rin1 Abl inh – inhibitors of human Rin1-Abl protein interaction | P00519+Q13671 | TR-FRET Rin1/Abl binding, biochemical | inhibition, % at 7.35 µM | 360,000 tested, 0.4% active | AID 588664; in the data active means inhibition above about 5%, passing the limit was not always enough
MBD2 DNA inh – inhibitors of human MBD2 binding to methylated oligonucleotide | Q9UBB5 | TR-FRET | inhibition, % at 4.4 µM | 370,000 tested, 0.31% active; in the data active means inhibition above about 13%
Target sequence (Q9UBB5 whole entry, looked up): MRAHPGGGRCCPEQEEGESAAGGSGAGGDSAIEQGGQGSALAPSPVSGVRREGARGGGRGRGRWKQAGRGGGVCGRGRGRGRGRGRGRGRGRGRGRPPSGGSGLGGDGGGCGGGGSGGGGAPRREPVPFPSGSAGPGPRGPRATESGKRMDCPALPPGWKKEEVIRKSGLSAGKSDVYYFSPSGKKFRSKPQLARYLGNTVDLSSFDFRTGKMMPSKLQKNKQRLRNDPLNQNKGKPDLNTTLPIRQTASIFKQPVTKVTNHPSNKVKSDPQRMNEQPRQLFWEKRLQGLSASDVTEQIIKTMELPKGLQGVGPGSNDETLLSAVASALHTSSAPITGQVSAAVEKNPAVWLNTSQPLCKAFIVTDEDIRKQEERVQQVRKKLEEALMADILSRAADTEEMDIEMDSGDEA
TCR CD3 inh – inhibitors of human TCR-CD3 interaction | TAMRA-labeled TCR probe fluorescence, biochemical | inhibition, % at 9.4 µM | 360,000 tested, 0.37% active; in the data active means inhibition above about 19%;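 further: recombinant mutant TCR 2C K166C tagged with TAMRA read by polarization; 0% = receptor in buffer alone and 100% = receptor with positive control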
LEDGF integ inh – blocks HIV-1 LEDGF/p75-dependent DNA integration; TR-FRET IN-LEDGF/p75 DNA integration, Eu/Cy5; inhibition, % at 3.7 µM; 370,000 tested, 0.64% active; AID 743269;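 active means inhibition above the screen-wide mean plus 3 SD, cut at about 13% in these data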;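 further: signal is the Cy5 over europium emission ratio at 671 and 618 nm; 0% = plate median of compound wells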
Numbers without * were called inactive.

`Cc1c(/C=C2\SC(=O)N(CC(=O)Nc3ccc4c(c3)OCO4)C2=O)c2ccccc2n1C` gave UHRF1 binding -2, Rin1 Abl inh 0, MBD2 DNA inh 0, TCR CD3 inh 3 and LEDGF integ inh -3.
`CC(=O)NNc1nc(-c2ccccc2)c2cc(Br)ccc2n1` gave UHRF1 binding 0, Rin1 Abl inh 3, MBD2 DNA inh -1, TCR CD3 inh 3 and LEDGF integ inh 0.
CCCCc1ccc(/C(C)=N/Nc2cc(N3CCOCC3)nc(C)n2)cc1 was read as UHRF1 binding 2, Rin1 Abl inh -1, MBD2 DNA inh -6, TCR CD3 inh -11 and LEDGF integ inh 1.
For Cc1cc(C)c2nc3sc(=Cc4ccc(-c5ccccc5C(=O)O)o4)c(=O)n3c2c1 the results were UHRF1 binding 24*, Rin1 Abl inh -2, MBD2 DNA inh 7, TCR CD3 inh 7 and LEDGF integ inh 9.
Screening CSCCC(NC(=O)c1cccc(C)c1)C(=O)NCc1cccs1 (stereo not drawn) returned UHRF1 binding -1, Rin1 Abl inh 5, MBD2 DNA inh -4, TCR CD3 inh 2 and LEDGF integ inh 4.
C#CCN1C(=O)S/C(=C\c2ccc(-c3ccc(C(=O)O)cc3C)o2)C1=O was read as UHRF1 binding 41*, Rin1 Abl inh 0, MBD2 DNA inh 12, TCR CD3 inh 3 and LEDGF integ inh 9.
`Cc1cccc(NC(=O)CSCC(=O)Nc2cc(Cl)ccc2N2CCN(C)CC2)c1` gave UHRF1 binding 0, Rin1 Abl inh -3, MBD2 DNA inh 3, TCR CD3 inh 1 and LEDGF integ inh -1.
Screening c1ccc(CN2CCN(c3nc(-c4ccccc4)nc4ccccc34)CC2)cc1 returned UHRF1 binding 21*, Rin1 Abl inh -1, MBD2 DNA inh 7, TCR CD3 inh 6 and LEDGF integ inh -1.
For O=C(/C=C/c1ccc(Cl)cc1)N1CCN(CCN2C(=O)c3cccc4cccc(c34)C2=O)CC1 the results were UHRF1 binding 31*, Rin1 Abl inh 0, MBD2 DNA inh -2, TCR CD3 inh -5 and LEDGF integ inh -1.
OC[C@H]1OC(O)[C@H](O)[C@@H]1O (stereo partly drawn) was read as UHRF1 binding 2, Rin1 Abl inh 1, MBD2 DNA inh 0, TCR CD3 inh -6 and LEDGF integ inh -3.
Screening O=C(O)c1ccc(N/N=C/c2ccc(-c3ccc(Br)cc3)o2)cc1 returned UHRF1 binding 4, Rin1 Abl inh 12*, MBD2 DNA inh 2, TCR CD3 inh 4 and LEDGF integ inh 12.
Screening NCCNC(=O)Cc1cccc(NC(=O)Cc2ccc(Nc3ncnc4c3ncn4[C@@H]3O[C@H](CO)[C@@H](O)[C@H]3O)cc2)c1 returned UHRF1 binding -1, Rin1 Abl inh 17*, MBD2 DNA inh 2, TCR CD3 inh 0 and LEDGF integ inh -2.
Screening Cc1ccccc1C(=O)N[C@@H](CC(C)C)C(=O)N1CCC[C@H]1C(=O)NCc1ccccc1 returned UHRF1 binding -1, MBD2 DNA inh 2, TCR CD3 inh 1 and LEDGF integ inh -2.
Screening CCOc1ccccc1CNC(=O)c1nn(C)c2c1CS(=O)(=O)c1ccccc1-2 returned UHRF1 binding 26*, Rin1 Abl inh -3, MBD2 DNA inh 4, TCR CD3 inh 4 and LEDGF integ inh 3.
For CN(C)S(=O)(=O)c1ccc(/C(O)=C2/C(=O)C(=O)N(CCCN3CCOCC3)C2c2ccncc2)cc1 (stereo not drawn) the results were UHRF1 binding -1, Rin1 Abl inh 1, MBD2 DNA inh 4, TCR CD3 inh -5 and LEDGF integ inh -1.
For O=C(COC(=O)c1cc(F)cc(F)c1)NCCCc1ccccc1 the results were UHRF1 binding 85*, Rin1 Abl inh 3, MBD2 DNA inh 7, TCR CD3 inh 5 and LEDGF integ inh 1.
COc1ccc(CN(C)CC2CCCN(CCc3ccccc3C)C2)cc1O (stereo not drawn) was read as UHRF1 binding 0, Rin1 Abl inh 2, MBD2 DNA inh 4, TCR CD3 inh 4 and LEDGF integ inh 1.
`COCC(=O)NCc1ccc2c(c1)cc(C)n2C` gave UHRF1 binding -15, Rin1 Abl inh -6, MBD2 DNA inh -7, TCR CD3 inh 14 and LEDGF integ inh 1.
For CCOc1ccccc1NC(=O)COC(=O)COc1c(Cl)cc(Cl)c2ccc(C)nc12 the results were UHRF1 binding 37*, Rin1 Abl inh -5, MBD2 DNA inh 0, TCR CD3 inh -5 and LEDGF integ inh -4.
For O=S1(=O)C[C@H](N2CC[C@@H](O)C2)[C@@H](COCc2ccccc2)N1 the results were UHRF1 binding -2, Rin1 Abl inh 4, MBD2 DNA inh -4, TCR CD3 inh -1 and LEDGF integ inh 4.
`COC1(OC)C(/C=C/c2ccc(C)cc2)C(C#N)(C#N)C1(OC)OC` (stereo not drawn) gave UHRF1 binding 21*, Rin1 Abl inh 3, MBD2 DNA inh 8, TCR CD3 inh 3 and LEDGF integ inh 1.
`O=c1[nH][nH]c(C(F)(F)F)c1C=Nc1ccccc1` gave UHRF1 binding -1, Rin1 Abl inh 2, MBD2 DNA inh 1, TCR CD3 inh 4 and LEDGF integ inh 5.
For CC(=O)c1c(C)[nH]c(C(=O)OCC(=O)NNC(=O)c2ccc([N+](=O)[O-])cc2)c1C the results were UHRF1 binding 1, Rin1 Abl inh 2, MBD2 DNA inh -6, TCR CD3 inh 1 and LEDGF integ inh -1.
CCN1C[C@@H]2[C@@H]3C(=O)N(Cc4ccccc4)C(=O)[C@@H]3[C@](C)(C1=O)N2C(=O)c1ccc(Cl)c(Cl)c1 was read as UHRF1 binding -3, Rin1 Abl inh 1, MBD2 DNA inh 4, TCR CD3 inh -2 and LEDGF integ inh -1.
Screening C#CCN(C[C@@H]1[C@@H](OC(=O)NCc2ccccc2)[C@@H](OC(=O)NCc2ccccc2)CN(C(=O)OC(C)C)N1C(=O)OC(C)C)S(=O)(=O)c1ccc(C)cc1 returned UHRF1 binding 23*, Rin1 Abl inh -1, MBD2 DNA inh 9, TCR CD3 inh 4 and LEDGF integ inh -2.
For CCCCN(CCCC)C(=O)/C=C/c1cccc([N+](=O)[O-])c1 the results were UHRF1 binding 21*, Rin1 Abl inh -3, MBD2 DNA inh 5, TCR CD3 inh 0 and LEDGF integ inh 1.
CCOc1ccc(C(=O)NCC(C)C)cc1 was read as UHRF1 binding 0, Rin1 Abl inh 1, MBD2 DNA inh -4, TCR CD3 inh 3 and LEDGF integ inh 2.
For O=c1c2ccc(F)cc2sn1-c1ccccc1 the results were UHRF1 binding 88*, Rin1 Abl inh -2, MBD2 DNA inh 1, TCR CD3 inh 5 and LEDGF integ inh 0.
Screening CC(C)c1ccc(/C=N/n2c(-c3ccccc3)n[nH]c2=S)cc1 returned UHRF1 binding -1, Rin1 Abl inh 3, MBD2 DNA inh 0, TCR CD3 inh -14 and LEDGF integ inh 7.
`CCN(CC)S(=O)(=O)c1ccc2c(c1)oc(=O)n2CC(=O)NC1CCCCC1` gave UHRF1 binding 8, Rin1 Abl inh -1, MBD2 DNA inh -2, TCR CD3 inh -6 and LEDGF integ inh -2.
COc1ccc(S(=O)(=O)/N=C2\C=C(Nc3ccc(O)cc3)C(=O)c3ccccc32)cc1 was read as UHRF1 binding 0, Rin1 Abl inh -4, MBD2 DNA inh -6, TCR CD3 inh 0 and LEDGF integ inh 65*.
`COc1ccc(/C=C/C(=O)NCC(=O)N2CCC(N(C)CCN3CCOCC3)CC2)cc1OC` gave UHRF1 binding 22*, Rin1 Abl inh 1, MBD2 DNA inh 3, TCR CD3 inh 3 and LEDGF integ inh -1.
